Test [1] addresses T1, ETS1 (UniProt P14921).
T1 sequence: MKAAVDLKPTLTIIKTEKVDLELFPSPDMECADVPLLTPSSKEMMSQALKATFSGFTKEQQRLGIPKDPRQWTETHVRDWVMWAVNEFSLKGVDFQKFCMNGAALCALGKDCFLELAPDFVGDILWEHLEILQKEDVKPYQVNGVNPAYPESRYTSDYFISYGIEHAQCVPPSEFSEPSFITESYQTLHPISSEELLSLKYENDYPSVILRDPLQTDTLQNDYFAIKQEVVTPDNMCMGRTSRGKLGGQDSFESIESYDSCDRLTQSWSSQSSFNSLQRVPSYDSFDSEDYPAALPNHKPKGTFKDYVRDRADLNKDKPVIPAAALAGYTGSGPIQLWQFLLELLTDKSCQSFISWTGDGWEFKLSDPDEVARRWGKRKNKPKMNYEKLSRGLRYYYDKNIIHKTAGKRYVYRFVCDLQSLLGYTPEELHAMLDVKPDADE
Briefly: ETS1 binding intensity (PBM fluorescence), ETS1 alone (arbitrary fluorescence units); higher = stronger binding. As to conditions: ETS1 concentration 1 nM; RUNX1 concentration 0 nM.

The target in test [2] is T1, ETS1. As to the kind of experiment: ETS1 binding intensity (PBM fluorescence) in presence of RUNX1, normalised to ETS1-only experiment (arbitrary fluorescence units); higher = stronger binding. As to conditions: ETS1 concentration 1 nM; RUNX1 concentration 25 nM.
The next test deals with RUNX1 (UniProt Q01196). As to the kind of experiment: RUNX1 binding intensity (PBM fluorescence), RUNX1 alone (arbitrary fluorescence units); higher = stronger binding. As to conditions: RUNX1 concentration 2 nM; ETS1 concentration 0 nM. As to the method:
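Cooperative gcPBM on 36-bp genomic probes with neighbouring ETS1 and RUNX1 sites. Recombinant human RUNX1 (2 nM) was incubated alone or with ETS1 (25 nM) and detected with anti-RUNX1 antibody plus Alexa488 secondary. Values are medians over 4 replicate spots; the RUNX1+ETS1 data were normalised to the RUNX1-only data. The probes sit in constant array flanks that are not printed.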

The record followed here is the supplement of paper PMC10681739.
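Throughout, for RUNX1 binding intensity (PBM fluorescence), RUNX1 alone: Full-length recombinant human RUNX1 bound to double-stranded 36-bp genomic probes on a high-density microarray, scored as Alexa488 fluorescence per spot via anti-RUNX1 antibody, median of four replicate spots.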

Sequence of RUNX1 (Q01196 whole entry): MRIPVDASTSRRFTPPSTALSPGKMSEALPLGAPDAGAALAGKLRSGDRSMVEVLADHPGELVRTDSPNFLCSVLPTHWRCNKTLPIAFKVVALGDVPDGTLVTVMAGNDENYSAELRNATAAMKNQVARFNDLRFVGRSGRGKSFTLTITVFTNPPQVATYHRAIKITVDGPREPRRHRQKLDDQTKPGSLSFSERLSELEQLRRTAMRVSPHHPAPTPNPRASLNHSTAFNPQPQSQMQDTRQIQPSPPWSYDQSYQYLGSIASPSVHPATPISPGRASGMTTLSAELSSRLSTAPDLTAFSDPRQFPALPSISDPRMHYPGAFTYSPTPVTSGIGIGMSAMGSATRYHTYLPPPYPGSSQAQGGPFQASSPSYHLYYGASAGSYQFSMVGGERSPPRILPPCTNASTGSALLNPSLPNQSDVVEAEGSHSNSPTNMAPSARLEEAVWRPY

On to GTGCCCCGGACCTACGGATACCACACACAGACAGGC, for which the ETS1 binding intensity in the test with ETS1 [1] was determined as 470; with ETS1 [2], 460.

Consider TATGACCAGGGGAGGGAAGTGACCACAGCATATCAC, for which the ETS1 binding intensity is 466 in the test with ETS1 [1] and 823 in the test with ETS1 [2].

In the case of GCGCCAGTCACCGTTTCCTGTGGTTTGCTGCCCGCC, the ETS1 binding intensity in the test with ETS1 [1] worked out at 1790; with ETS1 [2], 3010. This sequence also had an RUNX1 binding intensity with RUNX1 of 1050.

As for CAGATTCAAGGAAGTGGTGGTGGTTTGGTGTCGTTG, the ETS1 binding intensity in the test with ETS1 [1] stood at 738; in the test with ETS1 [2], 1370. In the test with RUNX1, this sequence returned an RUNX1 binding intensity of 755.

As to GCCACGCAGTTCCCTTCCTGCGGCGTCCTCCACACC, the ETS1 binding intensity came out at 561 in the test with ETS1 [1] and 421 with ETS1 [2].

As for TCCAGCCGGACGCGATGCCTGGAGGCTGCGGGCGCC, the values for the ETS1 binding intensity in the test with ETS1 [1] and with ETS1 [2] were 328 and 597, respectively.

Regarding CCACTGCTTCCGCCTTCTCTGCTGGCTGCGGGGAGC, the ETS1 binding intensity worked out at 545 with ETS1 [1] and 516 in the test with ETS1 [2]. The sequence further displayed an RUNX1 binding intensity with RUNX1 of 904.

Take GCCACCGTATTTCCGCGTTTTTCGCGGTAGGCGGGA: the ETS1 binding intensity in the test with ETS1 [1] came to 465; in the test with ETS1 [2] it was 576.

Regarding CTAACCCTTCTCTTCCTGCAAAAACCACAACAAAGG, the values for the ETS1 binding intensity with ETS1 [1] and with ETS1 [2] were 640 and 1720, respectively. In the test with RUNX1, the RUNX1 binding intensity is 2250.

As for ACACAAACAGGAAGTGTTTGTGGTCCCTGCCTTTAG, the ETS1 binding intensity in the test with ETS1 [1] came out at 7210; with ETS1 [2] it was 14500. This sequence also registered an RUNX1 binding intensity with RUNX1 of 748.

Turning to AGAACAAAACAGGAAATAGTGGTTTGCAAAAATATA, the ETS1 binding intensity in the test with ETS1 [1] came out at 5780; in the test with ETS1 [2] it was 8400. The sequence also gave an RUNX1 binding intensity in the test with RUNX1 of 736.

Turning to ATGTAAACAAGGATGTGAGTTCTGCGGCCACACTCT, the ETS1 binding intensity with ETS1 [1] was determined as 448; in the test with ETS1 [2], 763.

With ACAGGAAATGACTTAGGGAAAGTCCCAACCGCAATC, the ETS1 binding intensity came to 2800 with ETS1 [1] and 15700 with ETS1 [2]. The sequence also registered an RUNX1 binding intensity in the test with RUNX1 of 1230.

With CAGGCTGCTTCCGGCGCGCGGCAGAGCGGTCAGAGC, the ETS1 binding intensity was 990 with ETS1 [1] and 1160 in the test with ETS1 [2].

As to AAAACCTTGTTGAAAGGATGTGGCTTAGCGAGAGGT, the ETS1 binding intensity in the test with ETS1 [1] was determined as 1140; in the test with ETS1 [2], 1820.

AAAGGCGGAAGGGGGGCAGGGAACCCACAAAACAGA: the ETS1 binding intensity with ETS1 [1] was 457; with ETS1 [2], 610. In the test with RUNX1, the RUNX1 binding intensity was determined as 959.

Turning to ACTTACTTCCCGACGTCACAGCCACCGAAACCACAG, the results for the ETS1 binding intensity with ETS1 [1] and in the test with ETS1 [2] were 468 and 464, respectively. In addition, in the test with RUNX1, the RUNX1 binding intensity was 1410.
